The structures appear in SMILES notation. The panel holds about 83,000 compounds, 20% with a hit somewhere; the sample as a whole holds those more often.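 Note: values are percent growth. 100 is the growth of untreated cells, values between 100 and 0 indicate rising inhibition; between -100 and 0 indicates cell death.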 A number with no mark means an inactive call. The source made the active and inactive calls.

For this assay, the system named is MDA-MB-468 breast. The assay can be described thus: NCI-60 one-dose screen, 48 h (100 = growth as untreated, 0 = no growth, -100 = all killed). The conditions noted are these: 10 µM unless noted. The protocol: Growth inhibition of the MDA-MB-468 human Breast tumor cell line is measured as a screen for anti-cancer activity. Cells are grown in 96 well plates and exposed to the test compound for 48 hours. Compounds are tested at a single concentration, which is 10^-5 M for most compounds. The reported endpoint is percent growth (GI% or GIPRCNT), where numbers from 0 - 100% represent growth inhibition, and numbers from -100% - 0 represent cell death. For example, a value of 40 represents 60% growth inhibition. A value of 0 means no net growth occurred over the course of the experiment. A value of -40 indicates 40% of cells at the beginning of the experiment died by the end of the experiment. A value of -100 means all cells are dead at the end of the experiment.
NCI-60 Human Tumor Cell Lines Screen was performed using the standard one-dose NCI protocol, which is described in more detail at https://dtp.cancer.gov/discovery_development/nci-60/default.htm.
Compounds with GIPRCNT values below 10 were considered active. Activity score was based on GIPRCNT using the following formula: […]
Score is 0 for GIPRCNT values of 100 or above, 50 for GIPRCNT values of 0, and 100 for GIPRCNT values of -100.
For the compound `CCCCCCCCCCCCCCCCNC(=O)Nc1ccc2ccccc2c1`, the growth was 94.3%. Turning to `CCCCCCCCOC(=O)c1ccc(O)c(OC)c1`, the growth is 99.2%. Consider `S=C(c1ccc2c(c1)OCO2)N1CCN(c2cccc(Cl)c2)CC1`, for which the growth is 6.42% (active). Then `CCN1C(=O)N(CC)C2C1NN=c1s/c(=C3\C(=O)N(CCC(C)C)c4ccccc43)c(=O)n12` (stereo not given), with 27.1%.

As for `Cc1c(C(=O)Nc2nc3ccccc3[nH]2)cnn1-c1ccccn1`, the growth was 112%. As for `Nc1nc(N)c(-c2ccc(Cl)c(Cl)c2)c(CBr)n1`, the growth is 84%. Take `CC1=C/C(=N\N=C2/C=C(C)CC(C)(C)C2)CC(C)(C)C1`: the growth was 98.5%. On to `O=C(CN1CCN(c2cc3c(cc2F)c(=O)c(C(=O)O)cn3C2CC2)CC1)Nc1cc(=O)[nH]c(=O)[nH]1`, for which the growth is 89.7%.

In the case of `NC(=S)N/N=C/c1cn(-c2ccccc2)nc1-c1cc2ccccc2oc1=O`, the growth is 43.3%. On to `COc1ccc(/C=C/C(=O)/C=C/c2cc3ccccc3[nH]c2=O)cc1`, for which the growth is 43.9%.

Turning to `Cc1cc(C)c(C(=O)c2cccs2)c(C)c1`, the growth is 105%. Then `O=C(O)c1cn(C2CC2)c2cc(N3CCN(C(=O)N/N=C/c4cccc5ccccc45)CC3)c(F)cc2c1=O`, with 103%; and `O=[N+]([O-])c1c(F)cccc1Nc1cccc(F)c1`, with 127%; and `CC(=O)Oc1cccc(S(=O)(=O)n2cc(C(=O)C(=O)Nc3ccncc3)c3ccccc32)c1`, with 7.5% (active). Under `O=C(CC(=O)c1ccccc1F)Nc1ccc([N+](=O)[O-])cc1` stands 90.9%; under `O=C1C=CC(=O)N1c1cccc(Cl)c1`, 86.7%; under `COc1cc(C2C=C(C)N=C3SC=NN32)cc(OC)c1OC` (stereo not given), 102%. Turning to `CCn1cnc2c1c(=O)[nH]c(=O)n2CC1CCC(CNS(=O)(=O)c2ccc(OC3CCOCC3)c(F)c2)CC1` (stereo not given), the growth is 30.5%. Regarding `Cc1ccc(C(=O)Nc2ccc(CN3CCN(C)CC3)c(C(F)(F)F)c2)cc1C#Cc1cnc2cccnn12`, the growth is -85.9% (active). Under `CC(=O)NC(C)(C)C(=O)N1CCC[C@H]1C(=O)NC(C)(C)C(=O)N[C@@H](C)C(=O)NC(C)(C)C(=O)N[C@@H](C)C(=O)N[C@@H](CCC(N)=O)C(=O)NC(C)(C)C(=O)N[C@H](C(=O)NC(C)(C)C(=O)NCC(=O)N[C@@H](CC(C)C)C(=O)NC(C)(C)C(=O)N1CCC[C@H]1C(=O)N[C@H](C(=O)NC(C)(C)C(=O)NC(C)(C)C(=O)N[C@@H](CCC(N)=O)C(=O)N[C@@H](CCC(N)=O)C(=O)N[C@H](CO)Cc1ccccc1)C(C)C)C(C)C` stands 3.71% [4.25 µM] (active). As for `COc1cc(-c2c3c(nc4c2c(C)nn4-c2ccccc2)-c2ccccc2C(=O)C3=O)cc(OC)c1OC`, the growth is 88.9%.

Regarding `CN(C)/C=C1\SC(=Nc2ccc(Cl)cc2)NC1=O`, the growth is 110%. Then `COc1ccc(NC2=C(I)C(=O)c3ncccc3C2=O)cc1`, with -58% (active); and `Cc1cc2nc3c4cc([N+](=O)[O-])ccc4n(CCN(C)C)c3nc2cc1C`, with -39.1% (active).

In the case of `Nc1nc(N)c2c(n1)NC(c1ccc(Cl)cc1)C1CCc3ccccc3C1=N2` (stereo not given), the growth was 18.6%. For the compound `OCC(O)C(O)C(O)C(O)/C=N/O` (stereo not given), the growth is 99.5%. Turning to `CC(C)C[C@H](NC(=O)[C@@H](Cc1ccccc1)n1ccc(Nc2ccccc2)cc1=O)B(O)O`, the growth was -19.8% (active). Under `COc1cc(OC)c2cc(C(=O)c3ccc(C#N)cc3)c(=O)oc2c1` stands 94.1%; under `COc1cc2nc(N3CCCC3)nc(NCC3CCCCC3)c2cc1OC`, -41.2% (active). Under `COc1ccc(C2CC(c3cc(Cl)c(C)cc3OC)=NN2c2ccc(S(N)(=O)=O)cc2)cc1OC` (stereo not given) stands 94.6%; under `Cc1c2cnccc2c(C)c2c1c1cc(O)ccc1n2C(C)C`, 24.3%; under `CCC[S@](=O)c1ccc2nc(NC(=O)OC)[nH]c2c1`, 94.1%. In the case of `C/C(=N\NC(=S)Nc1ccccc1)c1ccccn1`, the growth was -10.2% (active).

Turning to `CCNC(=O)Oc1ccc(/C(=C(/C)c2ccccc2)c2ccc(OCCN3CCCCCC3)cc2)cc1`, the growth was -16.9% (active). Then `Clc1ccc2c(NCCCNCc3ccc4c(c3)OCO4)ccnc2c1`, with -11.9% (active).

Take `Nc1cccc(Cl)c1N`: the growth was -21.1% (active).

Turning to `O=C(c1ccc(/C=C/c2n[nH]c3ccccc23)cc1)N1CCNCC1`, the growth is 65.9%.

On to `COc1cc(-c2nnc(-c3nc(-c4cc(OC)c(OC)c(OC)c4)n4ccccc34)o2)ccc1N`, for which the growth was 97.7%. Under `COc1cc2ncnc(Nc3ccc4c(cnn4C(=O)Nc4ccccc4)c3)c2cc1OC` stands 52%; under `COc1cc(CNCCN2C(=O)c3ccc4c5c(ccc(c35)C2=O)C(=O)N(CCNCc2cc(OC)c(OC)c(OC)c2)C4=O)cc(OC)c1OC`, -91.6% (active).
